# This is a sample that favours compounds with a hit; in the whole collection about 3.8% have one here.
# MITF act = activators of MITF-driven TRPM1 promoter activity in SK-MEL-5 cells; AID 588334; activation, % at 12.5 µM; 300,000 compounds, 0.75% hits; SK-MEL-5 TRPM1-promoter luciferase, 24 h; % of positive control, neutral wells = 0;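 active = mean activation of at least 80% with every replicate also reaching 80%; inconclusive = mean reaches 80% but some replicate falls short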;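 note: 0% = neutral control wells and 100% = parthenolide positive control wells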
# esBAF inh = SWI/SNF esBAF complex inhibition. mouse ES cells, Bmi1-luciferase knock-in reporter, 24 h; 100% = twice the neutral-well signal. 350,000 compounds, 2% hits. reporter increase, % at 12.5 µM; in the data active = activation above about 40%; inconclusive = no clear call, values can overlap the other calls;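 note: 0% = median of the plate's neutral control wells and 100% = double that signal; a rise in the Bmi1 reporter signal indicates esBAF inhibition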
# Wnt act = activators of Wnt/beta-catenin signaling; Wnt/beta-catenin reporter cell assay, activator, plate reader; activation, % at 9.35 µM; 300,000 compounds, 1.2% hits; in the data active = activation above about 30%, passing the limit was not always enough; inconclusive = no clear call, values can overlap the other calls;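 note: 0% = neutral control wells and 100% = positive control wells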
# HSF1 inhib = HSF1 inhibition. NIH3T3-HGL HSE-luciferase, MG132-induced, luminescence 8 h; stronger effect = lower value. activity change, negative = inhibition, % at 7.5 µM (by protocol). 300,000 compounds, 0.77% hits. AID 2098;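 active = more than half of replicate wells show activity change below -50%, luminescence cut by over half; inconclusive = some wells, but at most half, below -50%; inactive = no replicate well below -50%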;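 note: luciferase reports HSF-1 transcriptional activity via heat shock element; 0% = median of DMSO wells and -100% = zero luminescence signal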
# HSF1 activator = increases HSF-1 driven luciferase reporter signal. NIH3T3-HGL HSF-1 luciferase reporter, MG132, 8 h; 100% = twice DMSO control signal. activation, % at 9 µM. 300,000 compounds, 1.7% hits. AID 504408;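 active = mean replicate activation of at least 50% with a set share of replicates each reaching 50%; inconclusive = only one of those two conditions met; inactive = mean below 50% and too few replicates reaching it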;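 note: 0% = median of the neutral control wells and 100% = twice that signal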
# * = called active by the depositor; ? = inconclusive; nt = not tested or not shown.
SMILES,MITF act,esBAF inh,Wnt act,HSF1 inhib,HSF1 activator
O=C(NCCc1ccccc1)c1nccc2ccccc12,81*,80*,29,10,18
CCOC(=O)c1ccc2ncc(-c3ccccc3)nc2c1,111*,nt,12,33,62*
O=C(c1cn(-c2ccccc2)nc1-c1ccccc1)N1CCOCC1,4,6,2,0,4
COc1cccc(-c2nc(-c3ccc4c(c3)NC(=O)CO4)cs2)c1,105*,nt,12,25,28
CC(=O)NC(NC(=S)Nc1ccc(S(N)(=O)=O)cc1)C(Cl)(Cl)Cl (stereo not given),6,4,-7,-3,-6
CCc1ccccc1N(CC(=O)N1CCCC1)S(C)(=O)=O,nt,2,0,-56*,-65
CC(C)CC(NS(=O)(=O)c1ccc2c(c1)oc(=O)n2C)C(=O)NC1CCCc2ccccc21 (stereo not given),nt,-7,-3,30,62*
CC1=NN(c2ccc([N+](=O)[O-])cc2)C(=O)/C1=C\N(C)C,10,nt,5,8,28
N/C(=N\OC(=O)c1cccc([N+](=O)[O-])c1)c1ccccn1,10,nt,8,19,38
O=C(CC(SCCO)c1ccc2c(c1)OCO2)c1cccs1 (stereo not given),88*,84*,42*,24,40
Cc1ccccc1Cn1c(-c2cncs2)nc2ccccc21,4,nt,7,65,69*
O=C1c2cccc3c([N+](=O)[O-])ccc(c23)C(=O)N1c1ccccn1,nt,-3,-22,-68*,-68
Cn1c(CCN2CCOCC2)nc2cc(NC(=O)COc3ccccc3)ccc21,nt,-1,-2,57,68*
COc1ccc(-c2c(C)c3cc(O)ccc3oc2=O)cc1OC,5,-10,-1,26,67*
CCc1c(C)[nH]c(C(=O)OCc2ccccc2)c1C,29,nt,3,35,?
COc1ccccc1C(=O)Nc1ccc2ccccc2c1,19,nt,-1,40,66*
CCCCc1ccc(NS(=O)(=O)c2c(C)n(C)c(=O)n(C)c2=O)cc1,-2,0,0,27,64*
CCCC(=O)c1ccc(N2CCCCC2)c(F)c1,78,nt,?,5,6
O=C(NCC1CC1)c1ccc2c3n(nc2c1)-c1ccccc1CO3,44,4,46*,30,58*
O=C1COc2ccc(OCc3ccc(F)cc3)cc21,90*,22,nt,34,54*
C[C@@H]1CN([C@H](C)CO)C(=O)Cc2cc(NC(=O)Cc3cn(C)c4ccccc34)ccc2O[C@@H]1CN(C)S(=O)(=O)c1ccc(Cl)cc1,nt,5,nt,nt,nt
CC(C)OC(=O)/C(=C/c1ccc2c(c1)c1ccccc1n2C)NC(=O)c1ccccc1,31,nt,28,20,27
COc1ccc(C2c3c(ncn(Cc4ccco4)c3=N)Oc3ccc4ccccc4c32)cc1 (stereo not given),12,-4,-1,18,69*
COc1cc(O)oc1C=Nc1ccc(C(=O)O)cc1,-8,0,?,-62*,-64
Clc1ccc(SCc2nc3ccccc3[nH]2)cc1,119*,36,nt,31,56*
SMILES,MITF act,esBAF inh,Wnt act,HSF1 inhib,HSF1 activator
Cc1ccc(S(=O)(=O)N(C)C[C@@H]2OCCCC[C@@H](C)Oc3ccc(NC(=O)Nc4c(C)noc4C)cc3C(=O)N([C@@H](C)CO)C[C@@H]2C)cc1,nt,2,nt,nt,nt
COc1ccc(/C=C2\SC(=S)N(CCC(=O)Nc3cccc(O)c3)C2=O)cc1,44,10,19,67,92*
N#Cc1ccccc1OCC(=O)Nc1ccc2c(c1)OCCCO2,nt,74*,11,4,-9
Cc1ccc(S(=O)(=O)Nc2ccc3c(c2)C(=O)N([C@@H](C)CO)C[C@H](C)[C@@H](CN(C)S(=O)(=O)c2ccc(F)cc2)O3)cc1,nt,-2,nt,nt,nt
O=c1[nH]c2ccc(Br)cc2o1,-9,4,1,nt,nt
COCc1cc(C)nc(SCC(=O)Nc2ccc(C)c(C)c2)c1C#N,36,43*,-1,11,31
O=c1c2c3c(sc2nc2n1CCC2)CCCCC3,9,nt,2,6,7
O=C(Nc1ccccc1)Nc1cccc(Cl)c1Cl,9,60*,nt,24,25
O=C(C[C@H]1C=C[C@@H](NC(=O)Nc2cc(F)ccc2F)[C@H](CO)O1)Nc1ccccc1,nt,2,nt,nt,nt
Cc1ccc(Cn2ncc(Cl)c(Cl)c2=O)cc1,-65,nt,nt,26,37
CCC(=O)N1C[C@H](C)[C@H](OC)CN(C)C(=O)c2ccc(NC(=O)c3cnccn3)cc2OC[C@H]1C,nt,-2,nt,nt,nt
Cc1ccc(C)c(OCc2cc(C(=O)N3CCC(N4CCCC(O)C4)CC3)no2)c1 (stereo not given),9,1,0,2,1
C=CCOc1ccccc1C(=O)/C=C1/C(=O)Nc2ccccc21,-9,-4,3,99,113*
C/C(=N\NC(=O)c1nnn(-c2nonc2N)c1C(C)C)c1ccncc1,-7,6,1,-51*,-58
Cn1c(O)c(C=Nc2ccc(Br)cc2)sc1=O,68,nt,60*,24,58*
COc1ccc2sc(-c3ccc(S(C)(=O)=O)cc3)c(-c3ccc(SC)cc3)c2c1,23,-10,-2,nt,nt
Cc1ccccc1N=CC1=C(O)c2ccccc2C1=O,-44,nt,3,-9,-24
CSc1nc(N)nc(SCC(=O)OC(C)C)c1C#N,nt,4,17,6,18
CCN(CC)c1ccc(/C=N/NC(=S)NCc2ccc(OC)cc2)cc1,4,nt,-11,22,53*
O=C(COC(=O)c1ccc(S(=O)(=O)N2CCCCCC2)cc1)NCc1ccc(F)cc1,-1,-7,-4,nt,nt
C[C@H]1CN([C@@H](C)CO)C(=O)c2cc(NC(=O)CCN3CCOCC3)ccc2O[C@H]1CN(C)Cc1ccc(C(=O)O)cc1,nt,-3,nt,nt,nt
COc1ccc(CN(C)C[C@H]2Oc3ccc(NC(=O)Nc4ccc5c(c4)OCO5)cc3C(=O)N([C@H](C)CO)C[C@H]2C)cc1,nt,1,nt,nt,nt
Cc1ccc(-n2ncc3c(NNC(=O)c4ccco4)ncnc32)cc1C,36,6,7,-10,-24
COc1ccc(C(=O)Nc2ccc(C3CC3(Cl)Cl)cc2)cc1 (stereo not given),37,91*,-1,21,28
COCC#Cc1cnc2c(c1)C(=O)N([C@@H](C)CO)C[C@@H](C)[C@@H](CN(C)Cc1ccc3c(c1)OCO3)O2,nt,-5,nt,nt,nt
c1ccc(-c2cc3cc4c(cc3cn2)OCO4)cc1,27,30,63*,nt,nt
COc1ccc(Nc2nc(OC)nc(OC)n2)cc1,17,12,3,2,9
C[C@H]1CN([C@@H](C)CO)C(=O)c2cc(Br)cnc2O[C@@H]1CN(C)Cc1ccncc1,nt,6,nt,nt,nt
O=c1[nH]c2ccccc2nc1-c1ccc(Cl)cc1,nt,nt,51*,24,59*
O=C(c1cccs1)N1CCC(c2ccccc2)C1 (stereo not given),69,nt,51*,20,16

# Bioassay records (PubChem)
